Screens from PubChem BioAssay.
A selection: hits, their analogues and other compounds. The true share with any hit is near 0.9%.
SSB-PriA inh: K. pneumoniae PriA-SSBct interaction inhibition. AlphaScreen SSBct-PriA binding, biotinylated peptide. inhibition, % at 33 µM. hit rate 0.6% among 430,000. AID 1272365; in the data active = inhibition mostly above about 37%, no sharp cut-off; inactive = mostly below about 20%;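 note: plate controls were negative control peptide for no effect and reference peptide for full effect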
Y pestis TopoI: Y. pestis Topo-I inhibition via cleavage products | hit rate 0.064% among 360,000 | activity, % at 10 µM | Y. pestis Topo-I cleavage product accumulation, plate reader; in the data active = activity above about 50%, passing the limit was not always enough
MazF activator: MazEF (E. coli) toxin RNase activation. FAM/BHQ RNA-DNA oligo cleavage fluorescence, 5 h. hit rate 0.32% among 350,000. P0AE70. AID 504720. activation, % at 20 µM; in the data active = activation above about 50%
Target sequence (P0AE70 whole entry, looked up): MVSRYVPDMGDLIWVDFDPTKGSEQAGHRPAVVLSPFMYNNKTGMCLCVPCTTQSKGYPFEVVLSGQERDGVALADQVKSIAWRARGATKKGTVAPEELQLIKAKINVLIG
SARS 3CLpro inh: SARS-CoV 3CLpro protease inhibition; hit rate 0.14% among 290,000; inhibition, % at 6 µM; recombinant SARS-CoV 3CLpro, quenched FRET peptide cleavage; P0C6X7; in the data active = inhibition above about 12%
The depositor's hits bear a star; . = no result given; ! = a repeat was not active.

SMILES	SSB-PriA inh	Y pestis TopoI	MazF activator	SARS 3CLpro inh
Cc1cccc(-n2cc(CN(C)Cc3nccn3C)c(-c3cccc(F)c3)n2)c1	39.1*	36.5	-2.5	1.5
Cc1ccccc1NC(=S)NCc1ccc2c(c1)cc(C)n2C	35.7	12.8	8.7	-0.3
CC(C)(C)N=C1NN=C(c2ccc(Cl)cc2)CS1	20.0	4.8	-1.4	6.6
Cc1ccc(NC(=O)C(NC2CCCc3ccccc32)c2ccccc2)cc1Cl (configuration not stated)	-43.3	-5.5	-6.8	-1.7
COc1ccccc1Nc1ccc(S(=O)(=O)N2CCCCC2)cc1[N+](=O)[O-]	63.2*	-5.3	-2.9	1.4
CCN1C(=O)S/C(=C\c2ccc(N3CCOCC3)cc2C)C1=O	-5.0	-0.3	27.9	4.5
O=C(c1cc2cc([N+](=O)[O-])ccc2oc1=O)n1cccn1	56.4*	0.4	3.6	3.2
CCOc1ccc2nc(N(Cc3cccnc3)C(=O)c3ccnn3CC)sc2c1	7.0	.	.	.
O=C(NCCc1c[nH]c2ccccc12)c1csc(Nc2ccccc2)n1	28.0*	.	.	.
CCOCC(=O)NC[C@H](O)c1cn(C)c2ccccc12	-6.0	.	.	.
O=C(O)c1ccc(=O)[nH]n1	41.0*	.	.	.
CN1CCN(S(=O)(=O)c2ccc(N3CCN(c4ccc(O)cc4)CC3)c([N+](=O)[O-])c2)CC1	17.0	-5.1	0.8	.
Nc1ccc2nc(-c3cccnc3)[nH]c2c1	5.0	-7.9	-0.1	-4.2
CC(=NNc1nc2ccccc2[nH]1)c1ccc2c(c1)OCCO2	41.6*	.	.	.
Cc1ccc(-c2nc3cnccn3c2Nc2ccc3c(c2)OCO3)cc1	38.4*	-4.7	8.6	2.1
Cc1oc(C)c2c(=O)ccc3c(c12)OC(N)=C(C#N)C3c1ccccc1 (configuration not stated)	-3.1	-12.5	105.5*	2.2
O=C(Cc1ccc(F)cc1)N1CCN(c2ccc(-c3ccco3)nn2)CC1	8.0	.	.	.
COc1ccc(CC(=O)Nc2cc(C)nn2-c2nc3c(cnn3-c3cccc(C)c3C)c(=O)[nH]2)cc1	60.0*	.	.	.
COc1ccc(CCNc2nccn(-c3cccc(Cl)c3C)c2=O)cc1OC	32.0*	.	.	.
COc1cc2c(=O)n(CC3CCCO3)c(=O)n(CC(=O)Nc3ccc(F)cc3F)c2cc1OC (configuration not stated)	104.2*	10.4	-1.5	-0.1
O=C(NCCn1ccnc1-c1ncccn1)Nc1c(F)cccc1F	86.0*	.	.	.
O=C1C[C@H](CO)CN1Cc1ccc(F)cc1	-18.0	.	.	.
CC(=O)OC[C@H]1O[C@@H](Sc2cccc3cccnc23)[C@H](OC(C)=O)[C@@H](OC(C)=O)[C@H]1OC(C)=O	40.2*	-10.2	-10.2	-6.0
Fc1ccccc1-c1nc(-c2ccccc2)no1	-72.9	-5.3	-0.5	0.2
COc1ccc(NC(=O)Nc2ccc3c(c2)CCC3)c(OC)c1	-11.8	-0.9	56.5*	3.2
SMILES	SSB-PriA inh	Y pestis TopoI	MazF activator	SARS 3CLpro inh
CC(C)(C)OCC(O)CN1CCN(c2ccccc2)CC1 (configuration not stated)	4.0	.	.	.
O=C(CCc1ccccc1)N1CCN(c2nc3c(F)cc(F)cc3s2)CC1	-6.0	.	.	.
Nc1nonc1C(=O)NCCNCc1c(OCc2ccccc2F)ccc2ccccc12	7.9	0.6	58.5*	1.1
CC(C)C(=O)Nc1ccc(C(=O)NCCNC(=O)c2ccc(Cl)cc2)cc1	-11.0	.	.	.
Cn1c(=O)oc2cc(S(=O)(=O)N3CCC(C(=O)N4CCN(c5ccccc5)CC4)CC3)ccc21	-5.5	30.4	3.6	-5.5
O=C(NCc1ccccc1)c1csc(Nc2ccccc2)n1	-8.0	.	.	.
Cc1ccc2sc(NC(=O)CN3C(=O)CCC3=O)nc2c1C	104.2*	-8.6	-4.7	5.0
CCOc1cc(-c2cccc(OC)c2)nc2ccc(C(=O)N3CCC(Cc4ccccc4)CC3)cc12	-4.0	.	.	.
Cc1ccc(NC(=S)NNC(=O)c2ccc(N3CCOCC3)c([N+](=O)[O-])c2)cc1Cl	38.4*	-1.7	-3.0	2.5
O=C(O)c1cc2ccccc2cn1	75.3*!	2.9	4.8	.
O=S(=O)(c1ccccc1)N1CCC(c2ccccn2)C1 (configuration not stated)	40.0*	.	.	.
O=C(Nc1ccccc1)Nc1nc(C(=O)O)cs1	63.0*	.	.	.
O=C(NCc1nnc(SCC(=O)N2CCOCC2)o1)c1ccccc1F	4.6	-3.7	8.3	-0.6
COc1ccc(C=NNC(=O)C2COc3ccccc3O2)cc1OC (configuration not stated)	-6.8	.	.	.
Cc1ccc(/C=C2/C(=O)c3ccc(C(=O)O)cc3C2=O)o1	8.9	-11.9	4.2	-1.9
COc1cc(-c2nnc(SCC(=O)Nc3nccs3)o2)cc(OC)c1OC	-11.0	.	.	.
